Test results from PubChem BioAssay AID1159580 (chemical genetic matrix, 2015).
Among all 5,500 compounds or so, about 2,000 (36%) were called active. Another 18% or so got no clear call; they are omitted. This is one part of the list. Unmarked numbers belong to inactive results. Cut-off read from the data, not from the text of the source: active = normalized growth mostly below about 0.91 (no sharp cut-off); inconclusive = no clear call, values can overlap the other calls; inactive = mostly above about 0.92.

Assay: chemical genetic growth profiling, strain panel (AID 1159580);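 note: tested at 20 µM; growth read once vehicle control cultures reached saturation at 30 °C; 1 = growth at the plate median or of vehicle wells; lower values mean less growth of the strain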
Settings: S. cerevisiae deletion strains, growth OD
[1] = locus YAL013W, strain DEP1, active compounds read low
[2] = locus YBR229C, strain ROT2, active compounds read low
[3] = locus YCL061C, strain MRC1, active compounds read low
[4] = locus YDL101C, strain DUN1, active compounds read low
[5] = locus YDR150W, strain NUM1, active compounds read low
[6] = locus YEL061C, strain CIN8, active compounds read low
[7] = locus YGR078C, strain PAC10, active compounds read low
[8] = locus YHR030C, strain SLT2, active compounds read low
[9] = locus YHR087W, strain rtc3, active compounds read low
[10] = locus YJR043C, strain POL32, active compounds read low
[11] = locus YJR075W, strain HOC1, active compounds read low
[12] = locus YLR039C, strain RIC1, active compounds read low
[13] = locus YLR058C, strain SHM2 (second series), active compounds read low
[14] = locus YLR085C, strain ARP6, active compounds read low
[15] = locus YLR262C, strain YPT6, active compounds read low
[16] = locus YML094W, strain GIM5, active compounds read low
[17] = locus YMR219W, strain ESC1, active compounds read low
[18] = locus YMR263W, strain SAP30, active compounds read low
[19] = locus YMR307W, strain GAS1, active compounds read low
[20] = locus YNL153C, strain GIM3, active compounds read low
[21] = locus YNL298W, strain CLA4 (second series), active compounds read low
[22] = locus YNL322C, strain KRE1, active compounds read low
[23] = locus YNR030W, strain Alg12, active compounds read low
[24] = locus YPL055C, strain LGE1, active compounds read low
[25] = locus YPL241C, strain CIN2, active compounds read low
[26] = locus YPR135W, strain CTF4, active compounds read low
[27] = locus YGR229C, strain SMI1, active compounds read low

## Fc1cccc(Cl)c1Cn1nnc(N2CCCCC2)n1
[1]
  normalized growth: 0.973
[2]
  normalized growth: 0.96
[3]
  normalized growth: 0.977
[4]
  normalized growth: 0.992
[5]
  normalized growth: 1.01
[6]
  normalized growth: 0.966
[7]
  normalized growth: 0.946
[8]
  normalized growth: 0.444 (active)
[9]
  normalized growth: 0.941
Locus YJL187C, strain SWE1, active compounds read low
  normalized growth: 0.969
[10]
  normalized growth: 0.982
[11]
  normalized growth: 0.914
[12]
  normalized growth: 0.851
[13]
  normalized growth: 0.969
[14]
  normalized growth: 0.762 (active)
[15]
  normalized growth: 0.881
[16]
  normalized growth: 0.918
[17]
  normalized growth: 0.962
[18]
  normalized growth: 0.976
[19]
  normalized growth: 0.825
[20]
  normalized growth: 0.962
[21]
  normalized growth: 0.984
[22]
  normalized growth: 0.961
[23]
  normalized growth: 0.926
[24]
  normalized growth: 0.959
[25]
  normalized growth: 0.909
[26]
  normalized growth: 0.534 (active)

## ON(Cc1c(F)cccc1Cl)Cc1c(F)cccc1Cl
[1]
  normalized growth: 0.985
[2]
  normalized growth: 1.01
[3]
  normalized growth: 0.997
[4]
  normalized growth: 0.978
[5]
  normalized growth: 0.951
[6]
  normalized growth: 1.02
[7]
  normalized growth: 0.979
[8]
  normalized growth: 0.989
[9]
  normalized growth: 0.986
[10]
  normalized growth: 1.01
[11]
  normalized growth: 0.986
[12]
  normalized growth: 0.816
[13]
  normalized growth: 1
[14]
  normalized growth: 0.987
[15]
  normalized growth: 0.829
[16]
  normalized growth: 1.01
[17]
  normalized growth: 0.988
[18]
  normalized growth: 0.992
[20]
  normalized growth: 0.976
[21]
  normalized growth: 1.01
[22]
  normalized growth: 0.987
[23]
  normalized growth: 0.993
Locus YOL006C, strain TOP1, active compounds read low
  normalized growth: 0.966
[24]
  normalized growth: 1.02
[25]
  normalized growth: 1
[26]
  normalized growth: 0.852

## COc1ccccc1NC(=O)Nc1nn(C)c2cccc(OC)c12
Locus YAR019C, strain CDC15, active compounds read low
  normalized growth: 0.917
Locus YBL105C, strain PKC1, active compounds read low
  normalized growth: 0.918
Locus YBR135W, strain CKS1, active compounds read low
  normalized growth: 0.933
Locus YBR136W, strain MEC1, active compounds read low
  normalized growth: 0.919
Locus YBR160W, strain CDC28, active compounds read low
  normalized growth: 0.932
Locus YDL017W, strain CDC7, active compounds read low
  normalized growth: 0.924
Locus YDL028C, strain MPS1, active compounds read low
  normalized growth: 0.938
[4]
  normalized growth: 0.951
Locus YDL108W, strain KIN28, active compounds read low
  normalized growth: 0.924
Locus YDL132W, strain cdc53, active compounds read low
  normalized growth: 0.925
Locus YDL214C, strain PRR2, active compounds read low
  normalized growth: 0.843
Locus YDR052C, strain DBF4, active compounds read low
  normalized growth: 0.94
Locus YDR054C, strain cdc34, active compounds read low
  normalized growth: 0.879
Locus YDR226W, strain ADK1, active compounds read low
  normalized growth: 0.938
Locus YDR477W, strain SNF1, active compounds read low
  normalized growth: 0.781
Locus YER123W, strain YCK3, active compounds read low
  normalized growth: 0.811
Locus YER133W, strain GLC7, active compounds read low
  normalized growth: 0.731
Locus YFL009W, strain cdc4, active compounds read low
  normalized growth: 0.94
Locus YFL029C, strain CAK1, active compounds read low
  normalized growth: 0.914
Locus YFR003C, strain YPI1, active compounds read low
  normalized growth: 0.924
Locus YFR019W, strain FAB1, active compounds read low
  normalized growth: 0.907
Locus YFR028C, strain CDC14, active compounds read low
  normalized growth: 0.93
Locus YGR040W, strain KSS1, active compounds read low
  normalized growth: 0.766
Locus YGR052W, strain FMP48, active compounds read low
  normalized growth: 0.845
Locus YGR092W, strain DBF2, active compounds read low
  normalized growth: 0.81
[8]
  normalized growth: 0.637 (active)
Locus YHR079C, strain IRE1, active compounds read low
  normalized growth: 0.815
Locus YHR082C, strain KSP1, active compounds read low
  normalized growth: 0.843
Locus YHR205W, strain SCH9, active compounds read low
  normalized growth: 0.835
Locus YIL147C, strain SLN1, active compounds read low
  normalized growth: 0.935
Locus YJL095W, strain BCK1, active compounds read low
  normalized growth: 0.687
Locus YJL128C, strain PBS2, active compounds read low
  normalized growth: 0.953
Locus YJL157C, strain FAR1, active compounds read low
  normalized growth: 0.816
Locus YJR016C, strain ILV3, active compounds read low
  normalized growth: 0.928
Locus YJR066W, strain TOR1 (second series), active compounds read low
  normalized growth: 0.794
Locus YJR066W, strain TOR1, active compounds read low
  normalized growth: 0.775
Locus YKL048C, strain ELM1, active compounds read low
  normalized growth: 0.93
Locus YKL067W, strain YNK1, active compounds read low
  normalized growth: 0.866
Locus YKL101W, strain HSL1, active compounds read low
  normalized growth: 0.855
Locus YKL193C, strain SDS22, active compounds read low
  normalized growth: 0.914
Locus YKL203C, strain TOR2, active compounds read low
  normalized growth: 0.776
Locus YLR113W, strain HOG1, active compounds read low
  normalized growth: 0.599 (active)
Locus YLR133W, strain CKI1, active compounds read low
  normalized growth: 0.818
Locus YLR403W, strain SFP1, active compounds read low
  normalized growth: 0.649 (active)
Locus YML070W, strain DAK1, active compounds read low
  normalized growth: 0.824
Locus YMR001C, strain CDC5, active compounds read low
  normalized growth: 0.902
Locus YMR205C, strain PFK2 (second series), active compounds read low
  normalized growth: 0.863
Locus YMR277W, strain FCP1, active compounds read low
  normalized growth: 0.918
Locus YNL006W, strain LST8, active compounds read low
  normalized growth: 0.933
Locus YNL020C, strain ARK1, active compounds read low
  normalized growth: 0.818
Locus YNL161W, strain CBK1, active compounds read low
  normalized growth: 0.929
Locus YNL183C, strain NPR1, active compounds read low
  normalized growth: 0.745
Locus YNL207W, strain RIO2, active compounds read low
  normalized growth: 0.91
Locus YNL222W, strain SSU72, active compounds read low
  normalized growth: 0.929
Locus YNL307C, strain MCK1 (second series), active compounds read low
  normalized growth: 0.827
Locus YOL078W, strain AVO1, active compounds read low
  normalized growth: 0.914
Locus YOL136C, strain PFK27, active compounds read low
  normalized growth: 0.81
Locus YOR061W, strain CKA2, active compounds read low
  normalized growth: 0.866
Locus YOR119C, strain RIO1, active compounds read low
  normalized growth: 0.8
Locus YOR231W, strain MKK1, active compounds read low
  normalized growth: 0.734
Locus YOR329C, strain SCD5, active compounds read low
  normalized growth: 0.933
Locus YPL031C, strain PHO85, active compounds read low
  normalized growth: 0.724
Locus YPL153C, strain RAD53, active compounds read low
  normalized growth: 0.742
Locus YPL204W, strain HRR25, active compounds read low
  normalized growth: 0.719
Locus YPL209C, strain IPL1, active compounds read low
  normalized growth: 0.943
Locus YPL256C, strain CLN2, active compounds read low
  normalized growth: 0.73 (active)
Locus YPR025C, strain CCL1, active compounds read low
  normalized growth: 0.926
Locus YPR106W, strain ISR1, active compounds read low
  normalized growth: 0.916
Locus YPR111W, strain DBF20, active compounds read low
  normalized growth: 0.919
Strain NNK1, active compounds read low
  normalized growth: 0.908
Strain TSCII, active compounds read low
  normalized growth: 0.915

## COc1ccccc1NC(=O)Nc1nc(-c2cccnc2)nc2ccccc12
[1]
  normalized growth: 1.01
Locus YAL040C, strain CLN3, active compounds read low
  normalized growth: 1.02
Locus YCL061C, strain MRC1 (second series), active compounds read low
  normalized growth: 1
Locus YDR363W, strain ESC2, active compounds read low
  normalized growth: 1.02
Locus YER002W, strain NOP16, active compounds read low
  normalized growth: 1.04
[7]
  normalized growth: 0.993
[27]
  normalized growth: 1.01
[18]
  normalized growth: 1.01
[19]
  normalized growth: 1.02
Locus YNL128W, strain TEP1, active compounds read low
  normalized growth: 0.998
Locus YNL175C, strain NOP13, active compounds read low
  normalized growth: 0.977
Locus YNL197C, strain WHI3, active compounds read low
  normalized growth: 1.01
Locus YNL224C, strain SQS1, active compounds read low
  normalized growth: 1.01
Locus YOR083W, strain WHI5 (second series), active compounds read low
  normalized growth: 1.01
[24]
  normalized growth: 1.01

## COc1ccccc1NC(=O)N1CCCN(C(=O)c2cccs2)CC1
[1]
  normalized growth: 1.01
[2]
  normalized growth: 1.02
[3]
  normalized growth: 1.02
[4]
  normalized growth: 1.03
Locus YDL134C, strain PPH21, active compounds read low
  normalized growth: 1.01
[5]
  normalized growth: 1.05
[6]
  normalized growth: 0.994
[7]
  normalized growth: 1.01
[27]
  normalized growth: 1.01
[8]
  normalized growth: 1.03
[9]
  normalized growth: 0.986
[10]
  normalized growth: 1.02
[11]
  normalized growth: 1.02
Locus YKL190W, strain CNB1, active compounds read low
  normalized growth: 1.01
[12]
  normalized growth: 1.05
[13]
  normalized growth: 1
[14]
  normalized growth: 1.03
[15]
  normalized growth: 1.02
[16]
  normalized growth: 1.02
[17]
  normalized growth: 1.01
[18]
  normalized growth: 1.04
[20]
  normalized growth: 1.01
[21]
  normalized growth: 1.04
[22]
  normalized growth: 1.01
[23]
  normalized growth: 1.02
[24]
  normalized growth: 1.01
[25]
  normalized growth: 1.05
[26]
  normalized growth: 1.04
